# Experiments:
# Experiment in all cases: DAPPL (digital affinity profiling via proximity ligation, sequencing); 10 mM Tris-HCl pH 7.5, 50 mM NaCl, 1 mM DTT, 4% glycerol, room temperature, 30 min; GST-TFs on glutathione beads, 16-mer random dsDNA library, 0.1% formaldehyde crosslink after washing; high values mean tight binding
# ETV5 = ETV5 (Homo sapiens, UniProt P41161 1-510); settings: protein: recombinant; tags: N-terminal GST; dsDNA, one strand shown
# Summary of the method: (§1)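 Sequencing on an Illumina NextSeq500 followed washing, crosslinking with 0.1% formaldehyde, proximity ligation (BsaI/T4 ligase, 1 h, 37 °C) and PCR amplification of pools that had been incubated for 30 min at room temperature with 200 nmole of a random double-stranded 16-mer DNA library in Tris/NaCl/DTT/glycerol buffer. Each pool held DNA-barcoded human transcription factors, expressed in yeast as GST fusions and captured on glutathione beads, plus a tag-only sample. Binding signal is a hexamer's read frequency for a factor divided by its frequency in the tag-only sample.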
# HSF1 = HSF1 (Homo sapiens, UniProt Q00613 1-529); settings: protein: recombinant; tags: N-terminal GST; chain copies: 3; dsDNA, one strand shown
# Summary of the method: as §1
# SPIC = target: T1, SPIC (Homo sapiens, UniProt Q8N5J4 1-248); settings: protein: recombinant; tags: N-terminal GST; dsDNA, one strand shown
# T1 sequence: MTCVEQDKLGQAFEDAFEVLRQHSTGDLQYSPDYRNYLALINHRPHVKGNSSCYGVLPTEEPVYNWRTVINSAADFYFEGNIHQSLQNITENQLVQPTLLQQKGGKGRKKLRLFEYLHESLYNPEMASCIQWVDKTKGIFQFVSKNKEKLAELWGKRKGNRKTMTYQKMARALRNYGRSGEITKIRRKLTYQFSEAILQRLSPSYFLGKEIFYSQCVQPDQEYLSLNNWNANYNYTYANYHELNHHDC
# Summary of the method: as §1
# ELF4 = ELF4 (Homo sapiens, UniProt Q99607 1-663); settings: protein: recombinant; tags: N-terminal GST; dsDNA, one strand shown
# Summary of the method: as §1
# ELK4 = target: T2, ELK4 (Homo sapiens, UniProt P28324-2 1-405); settings: protein: recombinant; tags: N-terminal GST; dsDNA, one strand shown
# T2 sequence: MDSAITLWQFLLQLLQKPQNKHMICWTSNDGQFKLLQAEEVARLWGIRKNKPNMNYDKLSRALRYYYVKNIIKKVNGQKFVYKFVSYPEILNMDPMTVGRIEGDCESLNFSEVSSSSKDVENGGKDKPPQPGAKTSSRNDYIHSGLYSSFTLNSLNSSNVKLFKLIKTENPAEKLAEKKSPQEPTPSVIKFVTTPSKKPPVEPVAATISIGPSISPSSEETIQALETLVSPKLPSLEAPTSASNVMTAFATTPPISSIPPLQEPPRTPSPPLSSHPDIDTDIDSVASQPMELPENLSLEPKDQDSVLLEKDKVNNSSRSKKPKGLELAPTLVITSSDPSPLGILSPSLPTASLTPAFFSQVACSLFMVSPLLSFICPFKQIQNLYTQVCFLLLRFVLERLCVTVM
# Summary of the method: as §1
# ETV2 = target: T3, ETV2 (Homo sapiens, UniProt O00321 1-342); settings: protein: recombinant; tags: N-terminal GST; dsDNA, one strand shown
# T3 sequence: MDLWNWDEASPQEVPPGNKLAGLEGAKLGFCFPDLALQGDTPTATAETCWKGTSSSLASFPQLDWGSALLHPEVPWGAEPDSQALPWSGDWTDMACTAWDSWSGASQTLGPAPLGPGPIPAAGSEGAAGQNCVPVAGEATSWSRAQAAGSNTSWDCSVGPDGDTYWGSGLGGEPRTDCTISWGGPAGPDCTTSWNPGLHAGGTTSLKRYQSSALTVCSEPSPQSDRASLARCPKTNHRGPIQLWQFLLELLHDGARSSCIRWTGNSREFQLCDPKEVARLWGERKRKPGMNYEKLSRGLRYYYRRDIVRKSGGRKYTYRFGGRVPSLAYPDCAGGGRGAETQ
# Summary of the method: as §1
# ELF3 = target: T4, ELF3 (Homo sapiens, UniProt P78545 1-371); settings: protein: recombinant; tags: N-terminal GST; dsDNA, one strand shown
# T4 sequence: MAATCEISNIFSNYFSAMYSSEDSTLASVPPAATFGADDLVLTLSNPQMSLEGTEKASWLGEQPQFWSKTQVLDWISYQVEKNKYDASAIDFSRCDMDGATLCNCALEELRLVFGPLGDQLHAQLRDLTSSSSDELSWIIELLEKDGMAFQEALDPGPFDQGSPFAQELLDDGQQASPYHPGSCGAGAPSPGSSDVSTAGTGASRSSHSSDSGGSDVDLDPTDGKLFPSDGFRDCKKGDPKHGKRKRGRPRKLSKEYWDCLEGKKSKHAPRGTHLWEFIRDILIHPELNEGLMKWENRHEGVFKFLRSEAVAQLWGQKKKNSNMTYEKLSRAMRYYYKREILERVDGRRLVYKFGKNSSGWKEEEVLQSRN
# Summary of the method: as §1
# CRX = CRX (Homo sapiens, UniProt O43186 1-299); settings: protein: recombinant; tags: N-terminal GST; dsDNA, one strand shown
# Summary of the method: as §1
# ETV1 = ETV1 (Homo sapiens, UniProt P50549 1-477); settings: protein: recombinant; tags: N-terminal GST; dsDNA, one strand shown
# Summary of the method: as §1
# ERF = target: T5, ERF (Homo sapiens, UniProt P50548 1-548); settings: protein: recombinant; tags: N-terminal GST; dsDNA, one strand shown
# T5 sequence: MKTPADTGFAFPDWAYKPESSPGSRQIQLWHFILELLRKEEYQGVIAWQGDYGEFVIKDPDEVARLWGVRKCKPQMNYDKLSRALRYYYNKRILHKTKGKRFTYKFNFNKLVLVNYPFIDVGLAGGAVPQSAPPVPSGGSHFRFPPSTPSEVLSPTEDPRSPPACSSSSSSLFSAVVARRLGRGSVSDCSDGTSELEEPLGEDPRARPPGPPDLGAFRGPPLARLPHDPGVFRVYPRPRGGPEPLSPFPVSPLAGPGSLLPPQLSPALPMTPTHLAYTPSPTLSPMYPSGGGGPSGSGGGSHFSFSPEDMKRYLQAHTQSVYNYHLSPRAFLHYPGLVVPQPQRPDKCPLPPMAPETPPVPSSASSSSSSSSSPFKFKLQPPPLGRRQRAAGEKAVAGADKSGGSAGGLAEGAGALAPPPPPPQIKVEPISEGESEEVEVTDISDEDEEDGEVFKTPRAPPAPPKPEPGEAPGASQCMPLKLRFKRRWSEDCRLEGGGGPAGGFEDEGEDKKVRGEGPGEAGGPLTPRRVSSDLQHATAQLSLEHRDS
# Summary of the method: as §1
# ETS2 = target: T6, ETS2 (Homo sapiens, UniProt P15036 1-469); settings: protein: recombinant; tags: N-terminal GST; dsDNA, one strand shown
# T6 sequence: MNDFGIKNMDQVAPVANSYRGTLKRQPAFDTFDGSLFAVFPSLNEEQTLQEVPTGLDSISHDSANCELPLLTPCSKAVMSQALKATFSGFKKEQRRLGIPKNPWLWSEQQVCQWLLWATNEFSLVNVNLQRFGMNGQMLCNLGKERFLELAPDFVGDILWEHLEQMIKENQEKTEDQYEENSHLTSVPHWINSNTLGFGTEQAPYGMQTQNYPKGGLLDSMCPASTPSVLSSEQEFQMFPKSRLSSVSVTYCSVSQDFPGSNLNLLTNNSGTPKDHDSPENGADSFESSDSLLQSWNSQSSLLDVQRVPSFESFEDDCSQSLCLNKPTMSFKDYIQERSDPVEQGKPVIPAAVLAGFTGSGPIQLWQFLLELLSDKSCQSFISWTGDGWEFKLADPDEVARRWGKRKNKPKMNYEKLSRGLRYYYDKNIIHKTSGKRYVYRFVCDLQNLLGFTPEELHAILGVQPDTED
# Summary of the method: as §1
# SPDEF = target: T7, SPDEF (Homo sapiens, UniProt O95238 1-335); settings: protein: recombinant; tags: N-terminal GST; dsDNA, one strand shown
# T7 sequence: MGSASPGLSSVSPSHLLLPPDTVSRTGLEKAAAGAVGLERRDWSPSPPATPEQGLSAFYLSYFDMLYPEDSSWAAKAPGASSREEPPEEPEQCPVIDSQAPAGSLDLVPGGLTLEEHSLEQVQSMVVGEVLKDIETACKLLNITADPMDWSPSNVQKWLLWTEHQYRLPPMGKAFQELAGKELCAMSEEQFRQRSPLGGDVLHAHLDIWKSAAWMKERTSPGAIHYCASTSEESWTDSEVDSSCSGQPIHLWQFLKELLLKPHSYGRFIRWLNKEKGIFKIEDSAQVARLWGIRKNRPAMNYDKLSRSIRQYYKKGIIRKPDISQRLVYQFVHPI
# Summary of the method: as §1
# ETV7 = target: T8, ETV7 (Homo sapiens, UniProt Q9Y603 1-341); settings: protein: recombinant; tags: N-terminal GST; dsDNA, one strand shown
# T8 sequence: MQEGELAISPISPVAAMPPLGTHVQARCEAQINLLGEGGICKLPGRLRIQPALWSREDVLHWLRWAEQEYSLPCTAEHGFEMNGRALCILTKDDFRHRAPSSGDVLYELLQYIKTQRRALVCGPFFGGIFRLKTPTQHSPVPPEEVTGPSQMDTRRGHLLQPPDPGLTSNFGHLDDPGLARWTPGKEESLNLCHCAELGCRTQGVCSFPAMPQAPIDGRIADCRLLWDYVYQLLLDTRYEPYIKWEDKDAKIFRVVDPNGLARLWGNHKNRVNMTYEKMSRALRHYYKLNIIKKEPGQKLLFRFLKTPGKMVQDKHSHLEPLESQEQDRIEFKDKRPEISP
# Summary of the method: as §1
# ELF5 = target: T9, ELF5 (Homo sapiens, UniProt Q9UKW6-2 1-255); settings: protein: recombinant; tags: N-terminal GST; dsDNA, one strand shown
# T9 sequence: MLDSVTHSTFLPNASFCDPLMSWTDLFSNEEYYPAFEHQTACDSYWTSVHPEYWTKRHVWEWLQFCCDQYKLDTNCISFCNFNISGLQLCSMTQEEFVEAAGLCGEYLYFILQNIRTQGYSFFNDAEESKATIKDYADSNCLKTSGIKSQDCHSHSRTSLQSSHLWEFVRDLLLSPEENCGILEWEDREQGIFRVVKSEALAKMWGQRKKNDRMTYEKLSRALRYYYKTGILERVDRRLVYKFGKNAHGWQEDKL
# Summary of the method: as §1
# ETV3 = target: T10, ETV3 (Homo sapiens, UniProt P41162-2 1-143); settings: protein: recombinant; tags: N-terminal GST; dsDNA, one strand shown
# T10 sequence: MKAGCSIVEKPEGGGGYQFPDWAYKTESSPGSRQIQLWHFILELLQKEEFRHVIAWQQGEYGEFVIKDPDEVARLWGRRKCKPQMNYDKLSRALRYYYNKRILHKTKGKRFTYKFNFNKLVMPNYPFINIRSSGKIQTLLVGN
# Summary of the method: as §1
# ETV6 = ETV6 (Homo sapiens, UniProt P41212 1-452); settings: protein: recombinant; tags: N-terminal GST; dsDNA, one strand shown
# Summary of the method: as §1
# ETV5, sequence (P41161 whole entry, the tested form may be a part): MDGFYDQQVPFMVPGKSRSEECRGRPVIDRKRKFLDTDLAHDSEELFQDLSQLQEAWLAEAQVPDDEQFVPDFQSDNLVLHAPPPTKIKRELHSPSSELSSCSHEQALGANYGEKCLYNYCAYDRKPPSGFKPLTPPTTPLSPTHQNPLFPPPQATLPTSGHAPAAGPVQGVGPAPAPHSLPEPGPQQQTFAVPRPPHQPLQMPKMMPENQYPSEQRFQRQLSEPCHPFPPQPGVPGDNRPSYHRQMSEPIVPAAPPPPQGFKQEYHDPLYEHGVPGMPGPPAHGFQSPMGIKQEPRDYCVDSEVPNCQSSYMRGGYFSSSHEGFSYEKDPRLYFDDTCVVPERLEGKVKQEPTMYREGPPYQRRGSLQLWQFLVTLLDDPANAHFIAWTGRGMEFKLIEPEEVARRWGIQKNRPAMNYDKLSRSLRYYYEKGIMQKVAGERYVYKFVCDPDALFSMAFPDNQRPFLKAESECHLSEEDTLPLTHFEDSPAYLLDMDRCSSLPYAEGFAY
# CRX, sequence (O43186 whole entry): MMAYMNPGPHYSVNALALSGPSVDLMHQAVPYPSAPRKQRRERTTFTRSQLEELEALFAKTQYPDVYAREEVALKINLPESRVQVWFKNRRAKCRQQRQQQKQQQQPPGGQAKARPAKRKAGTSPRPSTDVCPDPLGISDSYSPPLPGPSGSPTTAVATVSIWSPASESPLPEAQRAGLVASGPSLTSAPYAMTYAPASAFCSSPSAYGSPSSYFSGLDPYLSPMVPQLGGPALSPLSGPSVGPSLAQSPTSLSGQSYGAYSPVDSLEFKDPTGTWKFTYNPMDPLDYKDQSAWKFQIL
# HSF1, sequence (Q00613 whole entry): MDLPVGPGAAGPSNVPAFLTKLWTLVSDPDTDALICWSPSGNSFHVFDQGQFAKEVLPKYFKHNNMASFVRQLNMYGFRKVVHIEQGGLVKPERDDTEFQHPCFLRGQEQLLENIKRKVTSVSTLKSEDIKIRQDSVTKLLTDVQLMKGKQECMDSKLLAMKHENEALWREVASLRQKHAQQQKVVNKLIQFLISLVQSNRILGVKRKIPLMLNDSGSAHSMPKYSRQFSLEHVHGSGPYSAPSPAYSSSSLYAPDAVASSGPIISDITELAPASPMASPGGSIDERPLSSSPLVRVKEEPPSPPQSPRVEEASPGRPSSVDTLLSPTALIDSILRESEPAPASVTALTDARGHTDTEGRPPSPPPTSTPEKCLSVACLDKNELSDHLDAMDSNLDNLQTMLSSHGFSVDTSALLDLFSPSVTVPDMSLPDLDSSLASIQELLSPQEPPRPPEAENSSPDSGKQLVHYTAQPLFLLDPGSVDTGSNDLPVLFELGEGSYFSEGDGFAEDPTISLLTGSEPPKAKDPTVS
# ETV1, sequence (P50549 whole entry): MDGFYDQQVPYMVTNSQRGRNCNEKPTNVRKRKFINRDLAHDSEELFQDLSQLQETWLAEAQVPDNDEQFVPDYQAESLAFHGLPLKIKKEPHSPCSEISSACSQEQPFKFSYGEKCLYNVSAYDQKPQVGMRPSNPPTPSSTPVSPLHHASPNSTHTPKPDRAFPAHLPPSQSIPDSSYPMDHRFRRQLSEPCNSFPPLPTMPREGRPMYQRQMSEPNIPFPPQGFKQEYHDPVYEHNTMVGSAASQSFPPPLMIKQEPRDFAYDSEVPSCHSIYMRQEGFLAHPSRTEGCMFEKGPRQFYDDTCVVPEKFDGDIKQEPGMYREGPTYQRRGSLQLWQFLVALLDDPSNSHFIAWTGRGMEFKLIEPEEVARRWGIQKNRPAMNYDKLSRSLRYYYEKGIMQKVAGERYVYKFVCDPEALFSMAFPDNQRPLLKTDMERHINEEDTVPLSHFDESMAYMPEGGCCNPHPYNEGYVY
# ELF4, sequence (Q99607 whole entry): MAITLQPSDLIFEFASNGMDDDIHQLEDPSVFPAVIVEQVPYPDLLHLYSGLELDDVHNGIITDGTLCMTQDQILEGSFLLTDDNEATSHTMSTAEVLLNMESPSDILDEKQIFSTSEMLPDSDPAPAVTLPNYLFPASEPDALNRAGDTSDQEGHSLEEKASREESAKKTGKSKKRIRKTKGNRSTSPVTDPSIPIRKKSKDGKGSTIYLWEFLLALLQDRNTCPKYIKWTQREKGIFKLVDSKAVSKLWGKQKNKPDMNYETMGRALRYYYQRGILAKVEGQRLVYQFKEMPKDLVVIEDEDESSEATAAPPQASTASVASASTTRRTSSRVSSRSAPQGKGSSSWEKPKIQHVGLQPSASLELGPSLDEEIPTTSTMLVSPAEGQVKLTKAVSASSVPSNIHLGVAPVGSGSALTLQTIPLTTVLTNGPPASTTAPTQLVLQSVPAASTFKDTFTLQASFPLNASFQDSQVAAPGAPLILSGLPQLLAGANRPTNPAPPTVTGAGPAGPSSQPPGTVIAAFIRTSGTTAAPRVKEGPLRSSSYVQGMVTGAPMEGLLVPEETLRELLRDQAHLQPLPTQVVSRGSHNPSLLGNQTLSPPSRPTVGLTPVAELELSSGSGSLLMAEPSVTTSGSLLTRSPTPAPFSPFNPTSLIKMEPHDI
# ETV6, sequence (P41212 whole entry): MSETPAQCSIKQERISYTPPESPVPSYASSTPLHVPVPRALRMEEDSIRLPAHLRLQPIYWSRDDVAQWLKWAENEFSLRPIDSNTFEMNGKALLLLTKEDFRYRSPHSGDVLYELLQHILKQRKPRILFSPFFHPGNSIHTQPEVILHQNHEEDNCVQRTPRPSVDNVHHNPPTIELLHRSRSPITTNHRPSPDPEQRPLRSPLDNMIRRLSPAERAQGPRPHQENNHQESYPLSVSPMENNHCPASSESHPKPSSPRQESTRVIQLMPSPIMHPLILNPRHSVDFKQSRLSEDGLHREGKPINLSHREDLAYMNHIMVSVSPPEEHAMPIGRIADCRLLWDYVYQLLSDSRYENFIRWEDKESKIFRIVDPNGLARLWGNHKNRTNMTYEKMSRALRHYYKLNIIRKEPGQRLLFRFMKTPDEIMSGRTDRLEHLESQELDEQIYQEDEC
sequence,measurement,setting,value
TAAGGT,binding signal,ETV5,"1.12 fold enrichment (6-mer frequency, TF over GST control)"
same,binding signal,HSF1,"1.1 fold enrichment (6-mer frequency, TF over GST control)"
same,binding signal,SPIC,"1.11 fold enrichment (6-mer frequency, TF over GST control)"
same,binding signal,ELF4,"1.19 fold enrichment (6-mer frequency, TF over GST control)"
same,binding signal,ELK4,"1.06 fold enrichment (6-mer frequency, TF over GST control)"
same,binding signal,ETV2,"1.08 fold enrichment (6-mer frequency, TF over GST control)"
same,binding signal,ELF3,"1.08 fold enrichment (6-mer frequency, TF over GST control)"
same,binding signal,CRX,"1.38 fold enrichment (6-mer frequency, TF over GST control)"
same,binding signal,ETV1,"1.1 fold enrichment (6-mer frequency, TF over GST control)"
same,binding signal,ERF,"1.06 fold enrichment (6-mer frequency, TF over GST control)"
same,binding signal,ETS2,"1.06 fold enrichment (6-mer frequency, TF over GST control)"
same,binding signal,SPDEF,"1.15 fold enrichment (6-mer frequency, TF over GST control)"
same,binding signal,ETV7,"1.04 fold enrichment (6-mer frequency, TF over GST control)"
same,binding signal,ELF5,"1.05 fold enrichment (6-mer frequency, TF over GST control)"
same,binding signal,ETV3,"1.11 fold enrichment (6-mer frequency, TF over GST control)"
same,binding signal,ETV6,"1.08 fold enrichment (6-mer frequency, TF over GST control)"
